Hit rate of the full screen: of about 39,000 compounds, about 1,500 (3.8%) were called active. What follows is part of a selection rich in actives, with near analogues and random picks from the rest.

The test system of the assay is HSkMC (human skeletal muscle cells). In words: cytotoxicity call (relative viability < 0.9). As to conditions: 10 µM.
Regarding `C[C@H]1CN([C@@H](C)CO)C(=O)c2c(c3ccccc3n2C)-c2ccccc2CO[C@H]1CN(C)Cc1ccccc1C(F)(F)F`, the cytotoxicity call is “inactive”.
Take `COc1ccc(NC(=O)Nc2ccc3c(c2)CC(=O)N([C@@H](C)CO)C[C@@H](C)[C@@H](CN(C)Cc2ccc(Oc4ccccc4)cc2)O3)cc1`: the cytotoxicity call is “inactive”.
Consider `C[C@H]1CN([C@@H](C)CO)C(=O)Cc2cc(NC(=O)Nc3ccc(C(F)(F)F)cc3)ccc2O[C@@H]1CN(C)Cc1ccc(C(F)(F)F)cc1`, for which the cytotoxicity call was “active”.
`CCCCC(=O)OCC(=O)[C@]1(O)Cc2c(O)c3c(c(O)c2[C@@H](O[C@H]2C[C@H](NC(=O)C(F)(F)F)[C@H](O)[C@H](C)O2)C1)C(=O)c1c(OC)cccc1C3=O`: the cytotoxicity call is “active”.
As to `C[C@@H]1CN([C@H](C)CO)C(=O)c2cc(NC(=O)Cn3cnnn3)ccc2O[C@@H]1CN(C)S(C)(=O)=O`, the cytotoxicity call is “inactive”.
`COc1ccccc1NC(=O)N(C)C[C@H]1OCc2ccccc2-c2c(n(C)c3ccccc23)C(=O)N([C@H](C)CO)C[C@H]1C`: the cytotoxicity call was “inactive”.
`CC(=O)N[C@H]1[C@H](O[C@H]2CC[C@]3(C)[C@H]4CC=C5[C@@H]6CC(C)(C)CC[C@]6(C(=O)O[C@H]6OC[C@@H](O)[C@@H](O)[C@@H]6O)[C@@H](O)C[C@@]5(C)[C@]4(C)CC[C@H]3C2(C)C)O[C@H](CO[C@H]2OC[C@@H](O)[C@@H](O[C@H]3OC[C@@H](O)[C@@H](O)[C@@H]3O)[C@@H]2O)[C@@H](O[C@@H]2O[C@@H](C)[C@H](O)[C@@H](O)[C@H]2O[C@@H]2O[C@@H](C)[C@H](O)[C@@H](O)[C@H]2O)[C@@H]1O`: the cytotoxicity call was “inactive”.
The entry for `C[C@H]1CN([C@@H](C)CO)C(=O)Cc2cc(NS(C)(=O)=O)ccc2O[C@@H]1CN(C)Cc1ccc(C(=O)O)cc1` is “inactive”.
Regarding `CN(Cc1ccccn1)C(=O)[C@@]12COC[C@@H]1CN(S(C)(=O)=O)C2`, the cytotoxicity call is “inactive”.
`COc1ccc(S(=O)(=O)N(C)C[C@@H]2Oc3ccc(NC(=O)CCCN(C)C)cc3C(=O)N([C@H](C)CO)C[C@@H]2C)cc1`: the cytotoxicity call was “inactive”.
As for `C[C@H]1CCCCO[C@@H](CN(C)Cc2ccc(C(=O)O)cc2)[C@@H](C)CN([C@@H](C)CO)C(=O)c2cc(NC(=O)NC3CCCCC3)ccc2O1`, the cytotoxicity call was “inactive”.
On to `O=C(C[C@@H]1CC=CC[C@@H](NC(=O)OCC2c3ccccc3-c3ccccc32)C(=O)OC[C@H](Cc2ccccc2)NC1=O)N[C@H](CO)Cc1ccccc1`, for which the cytotoxicity call is “inactive”.
Regarding `C[C@@H]1CN([C@H](C)CO)C(=O)c2cc(NC(=O)Nc3cccc4ccccc34)ccc2O[C@@H](C)CCCCO[C@H]1CN(C)Cc1ccccc1`, the cytotoxicity call is “inactive”.
For the molecule `C[C@H]1CN([C@@H](C)CO)C(=O)c2cc(NC(=O)Nc3ccc4c(c3)OCO4)ccc2O[C@H]1CN(C)S(=O)(=O)c1cn(C)cn1`, the cytotoxicity call was “inactive”.
For the molecule `Cc1ccc(S(=O)(=O)Nc2ccc3c(c2)C(=O)N([C@H](C)CO)C[C@@H](C)[C@H](CN(C)C(=O)Nc2cccc4ccccc24)OCCCC[C@H](C)O3)cc1`, the cytotoxicity call was “inactive”.
Regarding `C[C@H](CO)N1C[C@H](C)[C@@H](CN(C)Cc2ccc(Cl)c(Cl)c2)Oc2ccc(NC(=O)Nc3ccc(F)cc3)cc2CC1=O`, the cytotoxicity call was “active”.
As for `C[C@@H]1CCCCO[C@H](CN(C)C(=O)Nc2ccc(C(F)(F)F)cc2)[C@@H](C)CN([C@@H](C)CO)C(=O)c2cc(NC(=O)CCC(F)(F)F)ccc2O1`, the cytotoxicity call is “inactive”.
For `C[C@@H]1CN([C@@H](C)CO)C(=O)c2cc(NS(=O)(=O)c3ccc(F)cc3)ccc2O[C@@H](C)CCCCO[C@@H]1CN(C)C(=O)Nc1ccccc1`, the cytotoxicity call is “inactive”.
For `OC[C@H]1CC[C@@H]2O[C@H](CCc3ccc(C#Cc4ccccc4)cc3)[C@H](n3cc(-c4ccccc4)nn3)C[C@@H]2O1`, the cytotoxicity call was “active”.
On to `COc1ccc(NC(=O)Nc2ccc3c(c2)C(=O)N([C@@H](C)CO)C[C@@H](C)[C@@H](CN(C)S(=O)(=O)c2cccs2)OCCCC[C@H](C)O3)cc1`, for which the cytotoxicity call was “inactive”.
For the molecule `C[C@@H]1CN([C@@H](C)CO)C(=O)Cc2cc(NC(=O)CCCCCC(=O)Nc3ccccc3N)ccc2O[C@H]1CN(C)Cc1ccc(C(F)(F)F)cc1`, the cytotoxicity call was “inactive”.
Take `CN(C)CC(=O)OCC(O)C(O)C(O)C(O)C(=O)[O-].[Na+]` (stereo unspecified): the cytotoxicity call was “inactive”.
The entry for `Cc1ccc(-c2ccc3c(c2)O[C@@H](CN(C)C(=O)NC(C)C)[C@@H](C)CN([C@H](C)CO)S3(=O)=O)cc1` is “inactive”.
As to `C[C@H](CO)N1C[C@H](C)[C@H](CN(C)S(=O)(=O)c2cn(C)cn2)Oc2c(NC(=O)Nc3ccc4c(c3)OCO4)cccc2C1=O`, the cytotoxicity call is “inactive”.
`COc1ccc(NC(=O)Nc2ccc3c(c2)C(=O)N([C@@H](C)CO)C[C@H](C)[C@@H](CN(C)C(=O)c2ccccc2)OCCCC[C@H](C)O3)cc1`: the cytotoxicity call is “inactive”.
`Cc1ccc(S(=O)(=O)Nc2ccc3c(c2)C(=O)N([C@@H](C)CO)C[C@H](C)[C@@H](CN(C)Cc2ccc(C(F)(F)F)cc2)OCCCC[C@@H](C)O3)cc1`: the cytotoxicity call is “active”.
Turning to `C[C@@H]1CN([C@H](C)CO)C(=O)CCCn2nncc2CO[C@@H]1CN(C)Cc1cccc2c1OCCCO2`, the cytotoxicity call is “inactive”.
With `O=C(C[C@@H]1C=C[C@@H](NC(=O)c2ccc(F)cc2)[C@H](CO)O1)NCc1ccncn1`, the cytotoxicity call is “inactive”.
Take `CNC[C@H]1OCCCC[C@H](C)Oc2ccc(NC(=O)CCCN(C)C)cc2C(=O)N([C@H](C)CO)C[C@@H]1C`: the cytotoxicity call is “inactive”.
Take `C[C@@H]1CN([C@@H](C)CO)C(=O)c2cc(NS(=O)(=O)c3ccc(F)cc3)ccc2O[C@@H]1CN(C)CC1CC1`: the cytotoxicity call was “inactive”.
For the molecule `O=C(Cn1cc(COc2ccc3ccccc3c2)nn1)NS(=O)(=O)c1ccccc1OC(F)(F)F`, the cytotoxicity call is “inactive”.
Regarding `NC(=O)c1ncn([C@@H]2O[C@H](CO)[C@@H](O)[C@H]2O)n1`, the cytotoxicity call is “inactive”.
Take `COc1ccc(O)cn1`: the cytotoxicity call was “inactive”.
`C[C@@H]1CCCCO[C@@H](CN(C)S(=O)(=O)c2ccccc2)[C@H](C)CN([C@@H](C)CO)C(=O)c2cc(NC(=O)Nc3ccc(C(F)(F)F)cc3)ccc2O1`: the cytotoxicity call was “inactive”.
For `C[C@H]1CN([C@@H](C)CO)C(=O)Cc2cc(NC(=O)Cn3cnnn3)ccc2O[C@H]1CN(C)Cc1ccncc1`, the cytotoxicity call was “inactive”.
In the case of `C[C@H]1CN([C@@H](C)CO)C(=O)Cc2cc(NS(=O)(=O)c3ccc(F)cc3)ccc2O[C@H]1CN(C)Cc1ccc(Oc2ccccc2)cc1`, the cytotoxicity call is “active”.
In the case of `C[C@H]1CN([C@@H](C)CO)C(=O)c2cccc(NS(=O)(=O)c3cn(C)cn3)c2O[C@@H]1CN(C)C(=O)NC1CCCCC1` it was “inactive”.
Take `C[C@@H]1CN([C@@H](C)CO)C(=O)c2cc(NC(=O)Nc3ccc(C(F)(F)F)cc3)ccc2O[C@@H](C)CCCCO[C@@H]1CN(C)C(=O)Nc1cccc2ccccc12`: the cytotoxicity call is “active”.
Regarding `C[C@H]1CCCCO[C@@H](CN(C)Cc2ccc(C(=O)O)cc2)[C@@H](C)CN([C@@H](C)CO)C(=O)c2cc(NC(=O)Nc3cccc4ccccc34)ccc2O1`, the cytotoxicity call is “inactive”.
For `O=C(Nc1ccc(Cl)cc1)Nc1ccc(Cl)c(Cl)c1`, the cytotoxicity call is “active”.
For `COC1=C(OC)C(=O)C(CCCCCCCCCCO)=C(C)C1=O`, the cytotoxicity call was “active”.
